Screening results from PubChem BioAssay.
Rows were chosen to be rich in hits. Some 5.7% of all compounds tested hit in one or more screens of this group.
HEK293 tox – cytotoxicity counter-screen for GLP-1 receptor inverse agonists. HEK293 cAMP-luciferase reporter cells, luminescence, 24 h. Potency, µM (series often up to 38.3 µM), without a hit: top-dose activity change, negative = inhibition, actives largely listed as inhibitors. 410,000 compounds, 0.13% hits;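 note: loss of luciferase light is scored as toxicity; potency is the fitted concentration of half-maximal effect; % is set by controls: 0 for no effect and ±100 for the full control effect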
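Seeding density was 200 cells/uL; after overnight-length (12 h) culture, 23 nL compounds went on for 24 h at 37 °C. Readout used a luciferase detection reagent, luminescence taken after 12 min at room temperature.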
D3 antag – D3 dopamine receptor (human) antagonism. P35462. D3R cells, DiscoveRx beta-arrestin luminescence, antagonist mode; stronger effect = lower value. max response, negative = inhibition, %. 360,000 compounds, 2.5% hits. AID 652054; in the data active = max response below about -50%; inconclusive = no clear call, values can overlap the other calls; note: % is set by controls: 0 for no effect and ±100 for the full control effect
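Cells plated overnight at 1500 cells/well, then exposed to library compounds with dopamine controls for 90 minutes at 37 degrees C. DiscoveRx reagent added for 30–60 minutes at room temperature; luminescence read, quantitative HTS format.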
D3 ag – activates the human D3 dopamine receptor; P35462; D3R DiscoveRx beta-arrestin cells, luminescence, 90 min; max activation, %; 410,000 compounds, 0.58% hits; AID 652048; in the data active = max activation above about 30%; note: 0% is about no effect
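Cells at 1500/well, incubated overnight, then treated with pinned compounds (dopamine as control) for 90 min at 37 degrees C. DiscoveRx reagent added for 30 - 60 minutes at room temperature; luminescence read.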
GLP1R ag – activates the human GLP-1 receptor. Potency, µM (highest dose often 45.6 µM), inactives show at the top dose activation, hits mostly activators. 380,000 compounds, 0.007% hits. HEK293 GLP-1R CRE-luciferase, luminescence, 4-6 h; cells express a hypersensitive GLP-1R form. P43220; note: potency is the fitted concentration of half-maximal effect; % of control where 0% means no effect
Target sequence (P43220 whole entry, looked up): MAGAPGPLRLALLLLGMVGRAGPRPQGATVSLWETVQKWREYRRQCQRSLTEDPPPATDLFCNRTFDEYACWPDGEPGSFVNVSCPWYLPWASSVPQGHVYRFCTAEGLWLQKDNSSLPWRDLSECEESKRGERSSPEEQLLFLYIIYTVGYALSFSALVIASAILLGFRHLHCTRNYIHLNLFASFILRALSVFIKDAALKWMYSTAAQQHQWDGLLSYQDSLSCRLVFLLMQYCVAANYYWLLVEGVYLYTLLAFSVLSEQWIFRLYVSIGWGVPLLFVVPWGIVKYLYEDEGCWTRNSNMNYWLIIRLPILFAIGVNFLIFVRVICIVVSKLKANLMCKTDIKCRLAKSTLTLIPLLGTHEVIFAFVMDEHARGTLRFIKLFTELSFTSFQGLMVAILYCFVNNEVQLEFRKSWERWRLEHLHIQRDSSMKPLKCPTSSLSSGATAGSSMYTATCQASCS
GLP-1R inv ag – acts as inverse agonist at human GLP-1 receptor. HEK293 GLP-1R CRE-luciferase, luminescence, 24 h; GLP-1R form is constitutively active. Potency, µM (doses to about 38.3 µM), for inactives: at the top dose activity change, negative = inhibition, hits mostly inhibitors. 410,000 compounds, 1.6% hits. AID 624417; note: potency is the fitted concentration of half-maximal effect; % is set by controls: 0 for no effect and ±100 for the full control effect; nearly all actives have a fitted effect of over 55% in size
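Seeding at 200 cells/uL, 12 h culture, 24 hr compound treatment, then luciferase reagent and a luminescence read; cells are HEK293 stably expressing a constitutively active GLP-1R plus cAMP-responsive luciferase.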
ClpP mod – qHTS Assay for Activators of ClpP. ATP-dependent Clp protease proteolytic subunit (Bacillus subtilis (strain 168)), P80244. purified B. subtilis ClpP, FRET peptide cleavage, 20 min. Potency, µM (top dose mostly 57.5 µM), for the others: top-dose activity change, negative = active. 340,000 compounds, 1.9% hits; active = well fitted falling curve with a large enough effect; inconclusive = small, poorly fitted or top-dose-only effect; inactive = no such curve, though single readings can be large or run the other way; note: potency is the fitted concentration of half-maximal effect; the source files actives as falling curves though it sought activators and does not explain the sign; nearly all actives have a fitted effect of over 65% in size
Target sequence (P80244 whole entry, looked up): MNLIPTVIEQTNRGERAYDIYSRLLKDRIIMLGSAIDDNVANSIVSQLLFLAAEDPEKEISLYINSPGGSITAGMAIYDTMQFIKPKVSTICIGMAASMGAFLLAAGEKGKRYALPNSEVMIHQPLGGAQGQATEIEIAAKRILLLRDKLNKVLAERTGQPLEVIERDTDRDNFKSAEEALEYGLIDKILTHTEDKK
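Purified B. subtilis ClpP, 10 microg/mL final in Tris/HCl pH8 with KCl, BSA, glycerol and Tween-20, cleaved an Abz/nitrotyrosine-quenched decapeptide. Fluorescence (ex 320, em 430) was read at 0 and 20 min at room temperature. Delta was normalized to 5.8 microM ADEP and DMSO/no-enzyme controls.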
An asterisk follows results filed as active; i = inactive; ? = inconclusive; . = not tested or not shown; ! = not active in a repeat; [ ] = dose if it differs, or a comment. Unless noted, calls come from the whole dose curve; as a rule, active = well fitted curve in the direction sought with a large enough effect; inconclusive = small, poorly fitted or top-dose-only effect, or another doubt; inactive = no such curve, though single readings can be large; an effect the other way counts as inactive or inconclusive.

SMILES | HEK293 tox | D3 antag | D3 ag | GLP1R ag | GLP-1R inv ag | ClpP mod
Cc1nc(SCC(=O)NC(C)(C#N)C2CC2)c2c(-c3cccs3)csc2n1 (stereo not given) | -19% | 7 | 5 | 3% | 6.3µM* | -1%
CCN1CCc2c(sc(-n3cccc3)c2C(CCC(C)C)NC(=O)NCCC(=O)OC)C1 (stereo not given) | 12% | . | -18 | . | 4% | 5%
COc1ccc(CCNC(=O)C(=O)NCC(c2cccs2)S(=O)(=O)c2ccc(F)cc2)cc1 (stereo not given) | -14% | . | 15 | . | ? | -1%
CCCCCn1c(=O)[nH]c2cc(C(=O)NCCN(CC)CC)ccc2c1=O | -7% | 6 | 11 | 0% | ? | 25µM*
COc1ccccc1C1CN=NC12CCCc1ccccc1C2=O (stereo not given) | -5% | -22 | -4 | -6% | 7.1µM* | 1%
C=C(C)[C@@H]1CCC2(C(=O)O)CC[C@]3(C)[C@H](CC[C@@H]4[C@@]5(C)CCC(=O)C(C)(C)[C@@H]5CC[C@]43C)[C@@H]12 (stereo not given in full) | -2% | 1 | 9 | -1% | -8% | 2%
CC(C(=O)NCC1CCCCC1)N1CCc2ccccc2C1 (stereo not given) | 10% | -77* | -11 | 14% | ? | .
Oc1c(N=Nc2ccccn2)ccc2ccccc12 | 5µM* | ? | -7 | -17% | ? | 0%
O=C(COc1ccc(Cl)cc1Cl)NC(=O)NC1CCCC1 | -2% | -5 | -14 | 27% | ? | .
O=C1C(Nc2ccccc2)=C/C(=N/S(=O)(=O)c2cccs2)c2ccccc21 | 4.5µM* | -85* | -38 | -37% | i | 11µM*
COc1cc(-c2nc3c(c(C)nn3-c3ccccc3)c3cc(OC)c(OC)cc23)ccc1O | 20% | 9 | 30 | 5% | 9% | 7.9µM*
CCN(CC)C(=O)Cn1cc(S(=O)(=O)CC(=O)Nc2ccc(F)cc2F)c2ccccc21 | 10% | 17 | -14 | -1% | -11% | -5%
Cc1cccc(NC(=S)NNC(=O)c2nn(C)cc2Cl)c1 | -11% | -99* | -4 | -11% | 11% | 2%
Cc1cc(C(=O)COC(=O)c2ccc(O)cc2)c(C)n1-c1ccccc1F | -11% | -13 | -8 | 3% | 10µM* | .
Cc1c(Cc2ccccc2)[n+](=O)c2ccccc2n1[O-] | 4% | 0 | 2 | 10% | 1% | -3%
CCOc1cc(/C=C2\CCC/C(=C\c3cc(Cl)c(O)c(OCC)c3)C2=O)cc(Cl)c1O | 11µM* | -16 | -7 | -37% | 10µM* | 1%
Cc1ccc(NS(=O)(=O)c2cccc(C(=O)NC3CCN(Cc4ccccc4)CC3)c2)c(C)c1 | 11µM* | -97* | -20 | -4% | ? | 2%
S=C(Nc1ccc(Cl)cc1)NC1CCCCC1 | ? | -15 | 16 | 12% | 10µM* | .
COc1cccc2c1O/C(=N\O)C(C(=O)Nc1cccc(Br)c1)C2 (stereo not given) | -1% | -54* | 0 | 14% | ? | .
Cc1cccc(NC(=O)c2sc3ncnc(N(C)C4CCCCC4)c3c2C)c1C | -1% | . | -14 | . | 11% | -1%
O=C(CCN1CCN(c2ccccc2F)CC1)c1ccc(Br)cc1 | ? | ? | -16 | -3% | ? | 1%
O=c1[nH]nc(Sc2ncnc3sccc23)n1CCc1ccccc1 | ? | ? | 10 | -7% | 5.6µM* | 1%
CCCCn1c(=NC(=O)c2ccc3c(c2)OCO3)c(C#N)cc2c(=O)n3cccc(C)c3nc21 | 75% | -8 | -1 | -3% | 109% | 32µM*
COc1cccc(CN2CCN(c3ncccn3)CC2)c1OC | 3% | -1 | 11 | 6% | 5% | 1%
Cc1ccc(S(=O)(=O)CCC(=O)N2CCN(c3ccc(Cl)cc3)CC2)cc1 | -26% | 13 | 32* | -12% | -10% | 0%
SMILES | HEK293 tox | D3 antag | D3 ag | GLP1R ag | GLP-1R inv ag | ClpP mod
CCOC(=O)c1c(NC(=O)COC(=O)CCOc2ccccc2C)sc(C(=O)NC)c1C | -12% | 1 | 0 | -11% | 15% | 20µM*
COc1ccc2c(c1)-c1c(sn(-c3ccc(OC)c(OC)c3)c1=S)C(C)(C)N2 | -32% | -59* | -3 | 11% | ? | -1%
CCN1c2ccccc2-c2nc(SCC(=O)Nc3cc(F)ccc3F)ncc2S1(=O)=O | -2% | . | 1 | . | -8% | 4%
Cc1ccc2c(=O)cc(C(=O)Nc3ccc(S(=O)(=O)N4CCC(C)CC4)cc3)oc2c1C | 3% | . | -10 | . | -6% | 3%
CCN(CC)S(=O)(=O)c1ccc2c(c1)N(CC(=O)N1CCN(c3cc(Cl)ccc3C)CC1)C(=O)CO2 | -8% | . | 5 | . | -1% | 0%
CCN(CC)C(=O)C1CCCN(c2ccc([N+](=O)[O-])cc2/C=N/NC(=O)c2ccccc2)C1 (stereo not given) | -2% | 7 | 9 | 8% | 1% | -1%
Cc1ccccc1NS(=O)(=O)c1ccc(OCC(=O)N2CCCCC2)cc1 | -10% | 9 | 32* | -3% | -28% | 0%
Cc1ccnc2c1ccc1cccnc12 | 1.6µM* | -95* | -29 | 4% | ? | .
CCC(C)C(=O)Nc1nnc(-c2cccs2)s1 (stereo not given) | 1% | 4 | 3 | 10% | 3% | 32µM*
CN(CC(=O)Nc1cccc(F)c1)C(=O)c1cc(-c2ccccc2)nc2ccccc12 | ? | 4 | 5 | -6% | ? | -3%
Fc1ccc(CSc2nncn3c2cc2occc23)c(Cl)c1 | -4% | . | -2 | . | -29% | -6%
COc1ccc(CCNC(=O)c2ccc3c(c2)c(C)c(C)n3Cc2ccc(F)cc2)c(OC)c1OC | 1% | . | -2 | . | ? | 25µM*
O=C(NCc1ccccc1)c1ccc(-c2ccc(F)c(F)c2)c2ccoc12 | 5% | 0 | -8 | -6% | 4% | 5%
COc1cc2c(cc1OC)CN(Cc1ccc(OC)c(C)c1OC)CC2 | -28% | -77* | -7 | -1% | 0% | 4%
Cc1ccc(-c2nn(-c3ccccn3)c(=O)c3ccccc23)cc1C | -8% | 12 | 1 | 11% | 10µM* | -2%
COc1cc(OC)c(NC(=O)C(Cc2ccccc2)NS(=O)(=O)c2cccc3nsnc23)cc1Cl (stereo not given) | 2% | . | 0 | . | 3% | 1%
Cc1cc(N2CCCCC2)n2ncc(-c3ccc(Cl)cc3)c2n1 | 2% | 23 | 3 | 6% | 0% | 32µM*
Cc1cccc2cc(CN(Cc3ccccc3)C(=O)c3cccc(F)c3)c(Cl)nc12 | -6% | 22 | 9 | -2% | 11µM* | -13%
CS(=O)(=O)c1ncc(Cl)c(C(=O)N(Cc2ccc(Cl)cc2)Cc2ccco2)n1 | ? | . | -29 | . | 8.9µM* | 2%
Cc1ccc(-n2c(=O)c3c4c(sc3n(Cc3cc(=O)n5ccccc5n3)c2=O)CCC4)cc1C | -12% | 20 | -17 | 0% | -6% | 28µM*!
